Cy5 interf NS3h – Cy5 fluorescence interference, HCV helicase counter-screen; fluorescence interference ratio at 100 µM; Cy5-dT15 DNA with NS3h; actives lie on both sides; signal over control mean, under 1 quenches; 16,000 tested, 6% active;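 active = compound fluorescence over control fluorescence at most 0.8, a quencher, or at least a set upper limit, an enhancer; inactive = ratio between 0.8 and the set upper limit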
NS3h inh CB – hepatitis C NS3 helicase inhibition, primary screen; AID 687043; inhibition, % at 100 µM; NS3h Cy5-dT15 DNA binding, fluorescence polarization; 16,000 tested, 1.6% active;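 active = inhibition above the average over every tested compound plus 3 SD, cut at about 40% in these data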
Large screens that a line does not name were inactive. This is a sample that favours compounds with a hit; in the whole collection about 6.9% have one here.

O=S(=O)(c1cc(Cl)cc(Cl)c1O)c1cc(Cl)cc(Cl)c1O	Cy5 interf NS3h 0.5
CC1=NN(c2ccc(S(N)(=O)=O)cc2)C(=O)/C1=C\c1ccc(C(C)C)cc1	none
CCOn1c(=O)c(=O)n(OCC)c2ccccc21	none
CC1=NN(c2cccc(C(=O)O)c2)C(=O)/C1=C\c1ccc(N(C)C)cc1	none
Cc1ccc(CNC(=O)C(=O)NCc2ccccc2)cc1	Cy5 interf NS3h 1.2
CC(=O)Nc1ccccc1C(=O)N1CCC(Cc2ccccc2)CC1	none
O=C(Nc1ccc(Oc2ccccc2)cc1)C(F)(F)F	Cy5 interf NS3h 0.78
COC(=O)c1cc(NC(=O)c2ccc(OCc3ccccc3)cc2)cc(C(=O)OC)c1	none
O=C(N/N=C/c1ccccc1O)c1cncc(Br)c1	none
CCOC(=O)CNC(=O)c1ccc(OC)cc1	Cy5 interf NS3h 0.71
Cc1ccccc1OCCNC(=O)c1cccc2ccccc12	none
Cc1ccc(-c2nc3ccccc3o2)cc1NC(=S)NC(=O)c1ccco1	none
Cc1ccc2nc(Nc3ccc(C(=O)O)cc3)nc(-c3ccccc3)c2c1	none
CN(c1ccccc1)c1ccc(C=C2C(=O)NC(=O)NC2=O)cc1	NS3h inh CB 46
CC(=O)Oc1ccc(C(=O)Nc2cccc(C(=O)NCC(C)C)c2)cc1	none
O=C1N=c2ccccc2=C1c1sc(=S)n(-c2ccc(F)cc2)c1O	none
O=C(Nc1ccc2c(c1)C(=O)N(c1ccccc1)C2=O)c1ccc2c(c1)C(=O)N(c1ccccc1)C2=O	none
Cc1ccc(/C(N)=N\OC(=O)c2ccc(F)cc2)cc1	none
O=[N+]([O-])c1ccc2c(c1)C1C=CCC1C(c1cccc(Cl)c1Cl)N2 (stereo not given)	none
CCOc1ccccc1NC(=O)c1c(NC(=O)Cc2ccccc2)sc2c1CCCCC2	none
COc1cc(/C=C2/SC(=S)NC2=O)ccc1OS(=O)(=O)c1ccccc1[N+](=O)[O-]	Cy5 interf NS3h 1.3
O=C1C(Cl)=CC(=NS(=O)(=O)c2ccccc2)C=C1Br	Cy5 interf NS3h 0.66
CCOC(=O)c1c(-c2ccc(OC)cc2)csc1NC(=O)c1cccc([N+](=O)[O-])c1	Cy5 interf NS3h 0.75
NC(=O)COc1ccc(/C=N\NS(=O)(=O)c2ccccc2)cc1	none
COc1ccccc1CNC(=O)C(=O)Nc1ccccc1C	none
Cc1ccc(N2C(=O)/C(=C/c3ccc(OCc4cccc(C(=O)O)c4)cc3)C(=O)NC2=S)cc1	none
O=C1/C(=C/c2cccc(O)c2)SC(=S)N1c1cccc(Cl)c1	none
CCOC(=O)CCc1c(C)nc2c(C)c(-c3ccccc3)[nH]n2c1=O	Cy5 interf NS3h 1.2
Cc1ccc(C(=O)O)cc1N1C(=O)c2ccc(C(=O)c3cccc([N+](=O)[O-])c3)cc2C1=O	none
CCN1C(=O)/C(=C\c2cc(OC)ccc2OC)SC1=S	Cy5 interf NS3h 0.76
COc1ccc(-n2cnc3cc(Nc4nnc(C)c5ccccc45)ccc32)cc1	Cy5 interf NS3h 0.738
CCCCNC(=O)/C(=C\c1ccc(-c2cccc([N+](=O)[O-])c2)o1)NC(=O)c1ccccc1	none
O=C1C2C3C=CC(C3)C2C(=O)N1c1ccc([N+](=O)[O-])cc1Br (stereo not given)	none
Cc1cccc(OCC(=O)n2cnnc2N)c1	none
Cc1cccc(NC(=O)CSc2nc3ccc(C)cc3[nH]2)c1	Cy5 interf NS3h 0.65
Cc1ccc2[nH]c(O)c(N=Nc3ccc([N+](=O)[O-])cc3[N+](=O)[O-])c2c1Br	Cy5 interf NS3h 0.74
Cc1ccc2c(c1)NC(c1ccc(F)cc1)C1=C(CC(C)(C)CC1=O)N2 (stereo not given)	none
O=C1NC(=O)N(c2cccc(F)c2)C(=O)/C1=C/c1ccc(O)c(Cl)c1	none
O=C1CC(c2ccc(Cl)cc2)CC2=C1C(c1ccccc1C(F)(F)F)Nc1ccccc1N2 (stereo not given)	none
COc1ccc(NC(=O)/C(C#N)=C/c2ccc(-c3ccc(Cl)cc3)o2)cc1	none
O=C(Cn1cnc([N+](=O)[O-])n1)Nc1ccc(F)cc1F	Cy5 interf NS3h 0.76
CC1=NN(c2cccc(C(=O)O)c2)C(=O)/C1=C\c1ccc(-c2cc([N+](=O)[O-])ccc2C)o1	none
Cc1c(Br)c([N+](=O)[O-])nn1CC(=O)N1CCc2ccccc2C1	Cy5 interf NS3h 0.56
COc1cc(/C=C2/C(=O)NN(c3ccc(C)c(C)c3)C2=O)cc([N+](=O)[O-])c1O	Cy5 interf NS3h 0.72
O=C(CCNc1ccc(F)cc1)c1cccs1	none
CS(=O)(=O)N1CCN(Cc2cccc3ccccc23)CC1	Cy5 interf NS3h 0.695
Nc1cccc(NC(=O)c2ccco2)c1	none
CCN1C(=O)/C(=C\c2ccc(-c3ccc(C)c(Cl)c3)o2)SC1=S	none
COc1ccccc1NC(=O)/C(=C/c1ccco1)NC(=O)c1ccc(C)cc1	Cy5 interf NS3h 1.3
CCC(CO)Nc1cc(N2CCOCC2)ccc1[N+](=O)[O-] (stereo not given)	Cy5 interf NS3h 0.727
COc1ccc(C2N(Cc3ccccc3)CCN2Cc2ccccc2)cc1OC	none
CCOc1ccc(-c2cc(C)n3nc(C(=O)N(C)Cc4ccccc4)cc3n2)cc1	none
C=CCc1ccccc1OCCOc1c(Br)cc(/C=N\n2cnnc2)cc1OC	none
Cc1cc(/C=C2\C(=O)NC(=O)N(c3ccc4c(c3)OCO4)C2=O)c(C)n1-c1cccc([N+](=O)[O-])c1	none
O=C(O)COc1ccc(N2C(=O)c3c(Cl)c(Cl)c(Cl)c(Cl)c3C2=O)cc1	none
O=C(/C=C/c1cn(-c2ccccc2)nc1-c1ccccc1)c1cccs1	none
Cc1ccc(N2C(=O)CC(NCc3cccc(Cl)c3)C2=O)cc1 (stereo not given)	none
O=C1S/C(=C/c2ccc(Cl)cc2Cl)C(=O)N1c1ccccc1	none
O=C(c1nn2c(c1Br)NC(c1cccs1)CC2C(F)(F)F)N(Cc1ccccc1)Cc1ccccc1 (stereo not given)	none
CCOC(=O)c1sc(NC(=O)c2cncc(Br)c2)nc1C	none
O=C1NN(c2ccccc2)C(=O)/C1=C/c1cccc2ccccc12	none
Cc1ccc(N2C(=O)C(Cl)=C(N3CCN(c4ccccc4)CC3)C2=O)c(C)c1	none
CCc1c(C)[nH]c2ccc(C(=O)O)cc2c1=O	none
COc1ccc(C(=O)NCc2ccccc2C)cc1	none
O=C(O)CCN1C(=O)/C(=C/c2ccc(Cl)c([N+](=O)[O-])c2)SC1=S	Cy5 interf NS3h 0.7
CS(=O)(=O)N(CC(=O)O)c1ccc(Cl)cc1	none
COc1ccc(NC(=O)CSc2nc3ccccc3[nH]2)c(OC)c1	Cy5 interf NS3h 0.71
COc1ccc(N2C(=O)/C(=C\c3ccsc3)SC2=S)cc1	none
O=C1NC(=Nc2cccnc2)S/C1=C/C=C/c1ccccc1	none
COc1ccccc1C(=O)O/N=C1\CCCc2c1ccc(OC)c2[N+](=O)[O-]	Cy5 interf NS3h 0.74
COC(=O)c1c(C)oc2ccc(OCc3ccc([N+](=O)[O-])cc3)cc12	none
CCOC(=O)C1=C(C)N=c2s/c(=C\c3ccc([N+](=O)[O-])o3)c(=O)n2C1c1cccs1 (stereo not given)	none
CCC(=O)Nc1cccc(NC(=O)c2ccc(Cl)c(Cl)c2)c1	none
CCCCOc1ccc(NC(=O)c2cc3cc(Br)ccc3oc2=O)cc1	none
CCCC(=O)Nc1cc(OC)ccc1OC	Cy5 interf NS3h 0.74
O=C(Nc1ccc(F)cc1F)c1nn2c(c1Cl)NC(c1cccs1)CC2C(F)(F)F (stereo not given)	Cy5 interf NS3h 0.74

Assay outcomes (PubChem BioAssay)
